Inconclusive results are not listed. A call without a number means that no potency is given here. Active and inactive are the calls of the source. The call rests on the fitted dose curve; in most records, active means well fitted cell-killing curve with a large enough effect; inconclusive means small, poorly fitted or top-dose-only effect, or effect the other way; inactive means no such curve, though single readings can be large or run the other way.
How the values were obtained:
[1] = Viability qHTS for spleen associated tyrosine kinase inhibitor (SYKi) naive MV4-11 cells (AID 1963823); further: nearly all actives have a fitted effect of over 40% in size
How it was run: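 Seeding of 500 SYKi-naive MV4-11 cells per well onto pre-dispensed compounds preceded a 72 hr incubation at 37 C. Luminescent CellTiter-Glo signal, read after 10 min at room temperature, reflected viable cells.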

[2] = Viability qHTS for spleen associated tyrosine kinase inhibitor (SYKi) drug resistant MV4-11 cells (AID 1963824); further: nearly all actives have a fitted effect of over 35% in size
How it was run: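 CellTiter-Glo luminescence, read 10 min after reagent addition, reports viability after a 72 hr compound exposure. Cells are an MV4-11 line made resistant to SYK inhibition, seeded at 500 per well onto compound-containing plates.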
Potency means the concentration at half of the fitted maximal effect.

Compound	Potency [1]	Potency [2]
CC(=O)OC[C@]12C[C@H](OC(=O)CC(C)C)C(C)=C[C@H]1O[C@@H]1[C@H](O)C[C@@]2(C)[C@]12CO2	252 nM (active)	282 nM (active)
COc1cc(C(=O)O[C@H]2[C@@H]3C=CO[C@@H](O[C@@H]4O[C@H](CO)[C@@H](O)[C@H](O)[C@H]4O)[C@@H]3[C@@]3(CO)O[C@@H]23)ccc1O	inactive	inactive
COc1cc2cc(c1Cl)N(C)C(=O)C[C@H](OC(=O)C(C)C)[C@]1(C)O[C@@H]1[C@H](C)[C@@H]1C[C@@](O)(NC(=O)O1)[C@H](OC)/C=C/C=C(\C)C2	inactive	inactive

— PubChem BioAssay (NCATS)
